# Only some compounds are listed: those with a hit (about 15% of all), similar ones and a draw of the others.
# ELG1 DNA repair = inhibitors of ELG1-dependent DNA repair in HEK293T cells; HEK293T ELG1-luciferase reporter, luminescence, 16 h; DNA damage induced by 5-fluorouridine; Potency, µM (top dose mostly 46.1 µM), without a hit: at the top dose activity change, negative = inhibition, actives largely listed as inhibitors; hit rate 2.3% among 330,000; note: nearly all actives have a fitted effect of over 55% in size
#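 Overnight (16 hr) co-exposure of 2,000 cells/well to 5-fluorouridine and compound at 37 °C preceded detection. Luciferase was quantified via ONE-Glo luminescence; loss of signal denotes inhibition.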
# VP16 counter = counter-screen for ROR gamma inhibitors: Gal4-VP16 reporter. hit rate 3.5% among 310,000. Potency, µM (titrated, usually from 53.6 µM), inactives show top-dose activity, negative = inhibition, usual class: inhibitors. Drosophila S2 Gal4-VP16 UAS-luciferase, luminescence, 20 h. AID 2546;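 note: Gal4-VP16 expression switched on by copper sulfate through the metallothionein promoter; nearly all actives have a fitted effect of over 50% in size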
# RORgamma inh = ROR gamma (mouse) transcription inhibition | Drosophila S2 Gal4-RORgamma UAS-luciferase reporter, 20 h | Potency, µM (series often up to 53.6 µM), for inactives: top-dose activity change, negative = inhibition, usual class: inhibitors | hit rate 5.4% among 310,000; note: nearly all actives have a fitted effect of over 60% in size
# Target sequence (P51450 whole entry, looked up, the tested form may be a part): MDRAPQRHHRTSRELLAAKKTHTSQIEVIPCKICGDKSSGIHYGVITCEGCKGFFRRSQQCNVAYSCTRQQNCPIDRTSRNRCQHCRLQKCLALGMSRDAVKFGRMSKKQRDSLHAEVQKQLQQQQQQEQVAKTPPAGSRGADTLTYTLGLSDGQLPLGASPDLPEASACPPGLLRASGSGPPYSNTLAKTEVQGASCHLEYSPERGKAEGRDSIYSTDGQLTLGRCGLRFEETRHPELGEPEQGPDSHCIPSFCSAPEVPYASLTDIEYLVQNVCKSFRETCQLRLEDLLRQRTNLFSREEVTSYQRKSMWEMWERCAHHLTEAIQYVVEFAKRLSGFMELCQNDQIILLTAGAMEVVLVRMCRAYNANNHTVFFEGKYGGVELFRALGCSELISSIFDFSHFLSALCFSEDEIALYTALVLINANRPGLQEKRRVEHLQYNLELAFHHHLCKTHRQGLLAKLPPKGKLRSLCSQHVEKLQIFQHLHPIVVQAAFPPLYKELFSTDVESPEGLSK
#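 Schneider cells (Drosophila), stable Gal4 DBD–ROR gamma + UAS-luc; 1 hr cmpd preincubation; Cu2+ induction 700 uM final; 20 hr ambient; luminescence.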
# ALOX12 inh = inhibitors of human 12S-lipoxygenase ALOX12; P18054; purified 12hLO, xylenol orange hydroperoxide absorbance; Potency, µM (top dose mostly 108 µM), without a hit: top-dose activity change, negative = inhibition, actives largely listed as inhibitors; hit rate 1.1% among 580,000
#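 Purified human 12hLO (150 nM final) in 25 mM Hepes, 0.01% Triton X-100, pH 7.0 was preincubated 15 min at room temperature with compound. Then 40 uM arachidonic acid was added, 30 min. Hydroperoxide was read by Fe-XO absorbance ratio 573/405 nm.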
# DT40 TDP1 CPT = growth inhibition of DT40 Tdp1-/-;hTDP1 cells with camptothecin (screen for TDP1 inhibitors). chicken DT40 Tdp1-/-;hTDP1 cells + 20 nM CPT, ATP luminescence, 48 h. Potency, µM (series often up to 46.2 µM), without a hit: top-dose activity change, negative = growth inhibition, hits mostly inhibitors. hit rate 12% among 420,000. AID 686979; note: nearly all actives have a fitted effect of over 55% in size
#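 Cell growth measured by CellTiter-Glo luminescence after a minimum 48 h, 37 C compound exposure with 20 nM CPT in Tdp1-knockout DT40 cells stably expressing hTDP1, seeded 400/well; qHTS titration format.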
# DT40 TDP1 no CPT = qHTS for Inhibitors of human tyrosyl-DNA phosphodiesterase 1 (TDP1): qHTS in cells in absence of CPT | DT40 Tdp1-/- hTDP1 cells, no CPT, ATP luminescence, 48 h | Potency, µM (series often up to 46.2 µM), for the others: top-dose activity change, negative = growth inhibition, hits mostly inhibitors | hit rate 15% among 420,000 | AID 686978, 2013; note: nearly all actives have a fitted effect of over 55% in size
#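 Readout: luminescence from CellTiter-Glo after 30 min in the dark at RT. Cells: DT40 Tdp1-/- with stable hTDP1, 400/well. Exposure: compounds alone, ≥48 hr, 37 °C.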
# An asterisk follows results filed as active; ? = inconclusive; . = not tested or not shown. Calls come from the whole dose curve; as a rule, active = well fitted curve in the direction sought with a large enough effect; inconclusive = small, poorly fitted or top-dose-only effect, or another doubt; inactive = no such curve, though single readings can be large; an effect the other way counts as inactive or inconclusive. % is set by controls: 0 for no effect and ±100 for the full control effect; potency is the fitted concentration of half-maximal effect.
SMILES,ELG1 DNA repair,VP16 counter,RORgamma inh,ALOX12 inh,DT40 TDP1 CPT,DT40 TDP1 no CPT
Cc1cc(C)n(CC(C)NCc2cn[nH]c2-c2cccc3ccccc23)n1 (centres undefined),4%,1%,45%,8%,?,18µM*
O=C(Nc1oc2ccc(Cl)cc2c(=O)c1-c1ccc2c(c1)OCO2)c1ccccc1,.,.,.,-2%,.,.
CCC(=O)N1CCc2c(C(=O)Nc3ccc(OC)c(OC)c3)cccc21,.,.,.,15%,.,.
CCN(CC)c1ccc(S(=O)(=O)N2CCOCC2)cc1NC(=O)COC(=O)c1cccnc1SC,-26%,.,.,-9%,?,16µM*
Cc1cccc(Cc2cnc(NC(=O)c3cc(=O)c4cc(C)ccc4o3)s2)c1,.,.,.,39%,.,.
CC(C)C1C(C#N)=C(N)Oc2n[nH]c(-c3ccc4ccccc4c3)c21 (centres undefined),-5%,-2%,3%,?,?,10µM*
COc1ccc(C(C)=O)cc1CSc1nnc(Nc2c(C)cccc2C)s1,-16%,-5%,-6%,-13%,21µM*,?
Cc1cc(C)c(C(=O)COC(=O)c2cccc(S(=O)(=O)NCc3ccccc3)c2)cc1C,?,?,37%,9%,?,16µM*
CC1(C)N=C(N)N=C(N)N1c1cccc(C(=O)O)c1,?,-1%,-4%,-30%,-4%,-5%
C/C(=N\NC(=O)c1ccc(Cl)cc1)c1cccc(NC(=O)C(C)C)c1,-4%,-6%,11µM*,12%,-9%,1%
Cc1ccc(NC(=O)c2ccc(=O)[nH]n2)cc1S(=O)(=O)Nc1ccc(SC(F)F)cc1,?,.,.,35%,15µM*,18µM*
CCC(=O)N1CCc2sc(C(=O)NC3CCN(Cc4ccccc4)CC3)cc2C1,.,.,.,-1%,.,.
COc1ccc(-n2cnc3cc(C(=O)NC4CCCCCC4)ccc32)cc1,.,.,.,-16%,?,?
CCCOC(=O)c1[nH]c2c(c1C)C(=O)CC(c1ccc(OC)c(OC)c1)C2 (centres undefined),-3%,-4%,4%,1%,?,-20%
O=C(Nc1ccccc1)O/N=C/c1ccc(F)cc1,?,?,10µM*,-15%,5%,-21%
COCc1nn2c(=O)c(NC(=O)c3ccc(Cl)cc3)cnc2s1,.,.,.,9%,.,.
O=C(NC1CCCCC1)c1cc(Nc2cccc(C(F)(F)F)c2)nc2ccccc12,.,.,.,-15%,21µM*,?
CCCOc1ccc(F)cc1-c1cc(C(=O)NCc2cc(OC)cc(OC)c2)[nH]n1,.,.,.,1%,18µM*,?
COc1ccc(C2=NN(C(=O)CN3CCCCC3)C(c3ccc(C)cc3)C2)cc1 (centres undefined),-7%,1%,11%,-2%,?,?
COc1ccc(-c2nc(CN3CCC(C(=O)N4CCOCC4)CC3)c(C)o2)c(OC)c1,-6%,5%,-1%,-12%,10%,5%
COc1ccccc1OCC(O)Cn1c(=N)n(Cc2ccccc2)c2ccccc21 (centres undefined),?,-7%,2%,-19%,21µM*,8.2µM*
Cc1oc2ccc(O)c(CN3CCN(C)CC3)c2c1C(=O)Nc1cccc(Cl)c1C,.,.,.,?,8.2µM*,18µM*
C/C(=N/N=C(/C)c1ccc[nH]1)c1ccc[nH]1,.,.,.,-2%,.,.
COc1ccc(-n2nc(C3CCCN(C(=O)Cc4ccccn4)C3)[nH]c2=O)cc1 (centres undefined),.,.,.,-8%,.,.
CCOc1ccc(CCNC(=O)CCc2c(C)nc3c(-c4ccccc4)c(C)nn3c2C)cc1OCC,.,.,.,0%,?,?
SMILES,ELG1 DNA repair,VP16 counter,RORgamma inh,ALOX12 inh,DT40 TDP1 CPT,DT40 TDP1 no CPT
Cc1ccc(CN(C)Cc2cnc(S(=O)(=O)C(C)C)n2CCc2ccccc2)o1,.,.,.,14%,.,.
CC1CCCCN1C(=S)NC(=O)c1cccs1 (centres undefined),1%,2.8µM*,0.71µM*,-28%,?,16µM*
CCOc1ccccc1CNC(=O)c1ccccc1NC(=O)C1=CSCCO1,?,1%,?,3%,?,26µM*
CNc1nc(-c2ccccc2C)nc2ccccc12,.,-17%,34%,40µM*,?,-20%
CCCNS(=O)(=O)c1ccc2nc(NC(=O)c3ccc(F)cc3)sc2c1,.,.,.,?,8.2µM*,21µM*
O=C(c1ccccn1)N1N=C2/C(=C/c3ccccc3)CCCC2C1c1ccccc1 (centres undefined),-9%,4%,3%,1%,?,?
CC(C)(C)OC(=O)NCCCCCc1cn([C@@H](CO)C(=O)NCCCCCCCCCCC(=O)N2CCN(C(=O)OC(C)(C)C)CC2)nn1,3.2µM*,.,.,1%,2.6µM*,2.3µM*
CCc1cccc(CC)c1NC(=S)NC(C)c1ccccc1 (centres undefined),0%,?,4µM*,40µM*,-85%,23µM*
CCOC(=O)c1cnc2cc(-c3ccc(Cl)cc3)nn2c1-c1ccccc1,.,.,.,-11%,?,13µM*
CN(C)c1ccc(/C=C2\C(=O)Nc3ccccc32)cc1,.,?,-27%,-7%,16µM*,16µM*
Cc1ccc(N2CC(c3noc(C4CCN(C(=O)c5ccccc5)CC4)n3)CC2=O)cc1 (centres undefined),.,.,.,-3%,.,.
O=c1n(Cc2ccc(Cl)cc2)c2ccccc2c2nc(-c3ccccc3)nn12,.,.,.,0%,-26%,?
CCOC(=O)c1cnc2sc3c(n2c1=O)CCCC3,-14%,?,-18%,-28%,26µM*,15µM*
CCCOc1ccc(C(=O)NC(=S)Nc2nc3ccccc3s2)cc1,?,?,0.79µM*,?,6%,-13%
CCOC(=O)C1CCN(c2ncnc3c(C)csc23)CC1,?,-15%,-2%,0%,?,13µM*
